Here are results for 14 molecules from PubChem BioAssay (Tox21).

Some compounds were tested as several samples or in several runs, with calls that do not always agree. Activity calls are given as the source filed them. Unless noted, calls come from the whole dose curve; as a rule, active = well fitted curve in the direction sought with a large enough effect in the repeat runs; inconclusive = weak or mixed curves; inactive = no such curve, though single readings can be large; an effect the other way counts as inactive or inconclusive.

Assay [1] can be described thus: qHTS assay for identifying genotoxic compounds that show differential cytotoxicity against isogenic chicken DT40 cell lines with known DNA damage response pathways - Rad54/Ku70 mutant cell line (AID 743015). Note: nearly all actives have a fitted effect of over 60% in size. Note: potency is the fitted concentration of half-maximal effect.
The nature of assay [2]: qHTS assay to identify small molecule antagonists of the androgen receptor (AR) signaling pathway - cell viability counter screen (AID 743033; note: nearly all actives have a fitted effect of over 45% in size). In general terms: In qHTS, concentration-response curves come from the screen itself.
Assay [3] is described as follows: qHTS assay to identify small molecule antagonists of the androgen receptor (AR) signaling pathway using the MDA cell line - cell viability counter screen (AID 743041; note: nearly all actives have a fitted effect of over 45% in size; note: potency is the fitted concentration of half-maximal effect). An outline of the steps: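 Cells were plated at 3,000 per well and left 5 h. Compounds in DMSO were then pinned in, followed by R1881. After 16 h at 37C, CellTiter-Fluor fluorescence gave viability.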

Assay [4] can be described thus: qHTS assay to identify small molecule antagonists of the thyroid receptor (TR) signaling pathway - cell viability counter screen (AID 743064). Note: nearly all actives have a fitted effect of over 50% in size. Note: potency is the fitted concentration of half-maximal effect. An outline of the steps:
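CellTiter-Fluor readout, 30 min at 37 °C/5% CO2, following 23.5 h incubation of GH3.TRE-Luc cells with test compound and 1 nM T3 (final).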

A short description of assay [5]: qHTS assay to identify small molecule antagonists of the thyroid receptor (TR) signaling pathway (AID 743065). Note: nearly all actives have a fitted effect of over 55% in size. Note: potency is the fitted concentration of half-maximal effect. An outline of the steps: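 Antagonism measured as loss of luciferase signal in GH3 cells stably carrying a TRE-luciferase reporter, co-treated with compound and T3 (1 nM final) for 23.5 h at 37 C. Viability was read in the same well by CellTiter-Fluor.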

Assay [6] has as its system thyroid hormone receptor (rat, GH3 cells). As to the kind of experiment: qHTS assay to identify small molecule agonists of the thyroid receptor (TR) signaling pathway (AID 743066; calls by dose curve).
Assay [7] deals with Estrogen receptor (Homo sapiens) (UniProt P03372). As to the kind of experiment: qHTS assay to identify small molecule antagonists of the estrogen receptor alpha (ER-alpha) signaling pathway (AID 743069; active = well fitted curve in the direction sought with a large enough effect in the signal ratio in the repeat runs, not every such curve was filed as active; inconclusive = weak or mixed curves, or effect the other way; inactive = no such curve, though single readings can be large or run the other way; the % refers to the signal ratio; note: potency is the fitted concentration of half-maximal effect). The gist of the method: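 ER-alpha-UAS-bla GripTite HEK293 line; 2% charcoal-stripped FBS overnight; plated, 4 hr 37C/5% CO2; cpd in DMSO + 17beta-estradiol, 18 hr 37C; LiveBLAzer B/G FRET substrate 2 hr RT; fluorescence intensity.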
Chain of Estrogen receptor (Homo sapiens) (P03372 whole entry, looked up): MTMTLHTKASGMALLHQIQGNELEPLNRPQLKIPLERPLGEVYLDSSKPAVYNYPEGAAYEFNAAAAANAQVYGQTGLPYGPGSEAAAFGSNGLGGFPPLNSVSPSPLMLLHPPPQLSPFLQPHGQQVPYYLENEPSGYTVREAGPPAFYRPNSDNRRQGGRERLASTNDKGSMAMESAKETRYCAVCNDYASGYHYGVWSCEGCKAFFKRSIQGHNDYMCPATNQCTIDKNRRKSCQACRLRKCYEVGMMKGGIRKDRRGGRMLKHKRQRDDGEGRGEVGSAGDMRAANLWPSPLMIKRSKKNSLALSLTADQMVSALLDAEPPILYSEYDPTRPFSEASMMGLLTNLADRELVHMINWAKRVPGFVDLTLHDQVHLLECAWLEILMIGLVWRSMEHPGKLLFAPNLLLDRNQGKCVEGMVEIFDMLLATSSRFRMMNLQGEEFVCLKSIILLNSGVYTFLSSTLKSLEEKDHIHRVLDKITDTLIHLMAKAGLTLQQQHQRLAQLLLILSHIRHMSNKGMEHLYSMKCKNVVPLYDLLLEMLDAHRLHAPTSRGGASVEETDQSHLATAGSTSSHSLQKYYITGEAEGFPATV

A short description of assay [8]: qHTS assay to identify small molecule antagonists of the estrogen receptor alpha (ER-alpha) signaling pathway - cell viability counter screen (AID 743074; calls by dose curve;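 note: HEK293 cells carrying ER-alpha-UAS-bla reporter stimulated with 17beta-estradiol; nearly all actives have a fitted effect of over 45% in size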; note: potency is the fitted concentration of half-maximal effect).
Assay [9] has as its target Estrogen receptor (Homo sapiens) (UniProt P03372). Nature of the assay: qHTS assay to identify small molecule agonists of the estrogen receptor alpha (ER-alpha) signaling pathway (AID 743075; calls by dose curve;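 note: HEK293 GripTite cells with ER-alpha and UAS-driven beta-lactamase reporter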).
The target is the same in assay [10]. As to the kind of experiment: qHTS assay to identify small molecule agonists of the estrogen receptor alpha (ER-alpha) signaling pathway using the BG1 cell line (AID 743079). Note: nearly all actives have a fitted effect of over 20% in size. Note: potency is the fitted concentration of half-maximal effect.
In another assay the target is Aromatase (Homo sapiens) (UniProt P11511). Nature of the assay: qHTS assay to identify aromatase inhibitors (AID 743083). Note: nearly all actives have a fitted effect of over 55% in size. Note: potency is the fitted concentration of half-maximal effect.
Chain of Aromatase (Homo sapiens) (P11511 whole entry, looked up): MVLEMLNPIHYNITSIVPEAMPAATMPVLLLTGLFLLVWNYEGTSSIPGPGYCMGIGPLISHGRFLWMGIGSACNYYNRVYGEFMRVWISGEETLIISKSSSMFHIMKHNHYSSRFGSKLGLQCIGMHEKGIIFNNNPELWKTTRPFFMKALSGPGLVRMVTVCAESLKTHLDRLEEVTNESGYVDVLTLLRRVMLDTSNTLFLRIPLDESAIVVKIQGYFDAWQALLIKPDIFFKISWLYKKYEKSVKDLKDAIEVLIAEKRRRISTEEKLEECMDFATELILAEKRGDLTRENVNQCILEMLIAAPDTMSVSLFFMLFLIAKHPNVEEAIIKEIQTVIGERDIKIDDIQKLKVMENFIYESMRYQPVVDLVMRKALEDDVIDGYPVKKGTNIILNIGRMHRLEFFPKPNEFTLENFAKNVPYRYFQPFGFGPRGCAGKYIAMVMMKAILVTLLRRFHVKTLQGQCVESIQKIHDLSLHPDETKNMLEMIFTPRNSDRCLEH
Assay [11] is described as follows: qHTS assay for identifying genotoxic compounds that show differential cytotoxicity against isogenic chicken DT40 cell lines with known DNA damage response pathways - wild type cell line (AID 743012). Note: nearly all actives have a fitted effect of over 60% in size. Note: potency is the fitted concentration of half-maximal effect. The gist of the method:
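First, wild type DT40 cells were plated at 300 per well and equilibrated about 0.5 h at 37 C/5% CO2. Next, compounds in DMSO were added and exposure lasted 40 h. Finally, CellTiter-Glo was added for 30 min at room temperature and luminescence recorded.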

The nature of assay [12]: qHTS assay for identifying genotoxic compounds that show differential cytotoxicity against isogenic chicken DT40 cell lines with known DNA damage response pathways - Rev3 mutant cell line (AID 743014). Note: nearly all actives have a fitted effect of over 55% in size. Note: potency is the fitted concentration of half-maximal effect.
Assay [13] in a line: qHTS assay to identify small molecule antagonists of the estrogen receptor alpha (ER-alpha) signaling pathway using the BG1 cell line - cell viability counter screen (AID 743081).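 Note: compound given together with 17beta-estradiol as the ER stimulus; nearly all actives have a fitted effect of over 45% in size.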 Note: potency is the fitted concentration of half-maximal effect.
The target in assay [14] is Androgen receptor (Homo sapiens) (UniProt P10275). As to the kind of experiment: qHTS assay to identify small molecule agonists of the androgen receptor (AR) signaling pathway using the MDA cell line (AID 743040; note: nearly all actives have a fitted effect of over 20% in size). The gist of the method: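 Cells plated, 5 h at 37C/0% CO2; compound or DMSO pinned; 16 h at 37C; ONE-Glo added; luminescence measured after 30 min at room temperature. Reporter line: MDA-kb2 with MMTV-luciferase responsive to AR and GR.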
Chain of Androgen receptor (Homo sapiens) (P10275 whole entry, looked up): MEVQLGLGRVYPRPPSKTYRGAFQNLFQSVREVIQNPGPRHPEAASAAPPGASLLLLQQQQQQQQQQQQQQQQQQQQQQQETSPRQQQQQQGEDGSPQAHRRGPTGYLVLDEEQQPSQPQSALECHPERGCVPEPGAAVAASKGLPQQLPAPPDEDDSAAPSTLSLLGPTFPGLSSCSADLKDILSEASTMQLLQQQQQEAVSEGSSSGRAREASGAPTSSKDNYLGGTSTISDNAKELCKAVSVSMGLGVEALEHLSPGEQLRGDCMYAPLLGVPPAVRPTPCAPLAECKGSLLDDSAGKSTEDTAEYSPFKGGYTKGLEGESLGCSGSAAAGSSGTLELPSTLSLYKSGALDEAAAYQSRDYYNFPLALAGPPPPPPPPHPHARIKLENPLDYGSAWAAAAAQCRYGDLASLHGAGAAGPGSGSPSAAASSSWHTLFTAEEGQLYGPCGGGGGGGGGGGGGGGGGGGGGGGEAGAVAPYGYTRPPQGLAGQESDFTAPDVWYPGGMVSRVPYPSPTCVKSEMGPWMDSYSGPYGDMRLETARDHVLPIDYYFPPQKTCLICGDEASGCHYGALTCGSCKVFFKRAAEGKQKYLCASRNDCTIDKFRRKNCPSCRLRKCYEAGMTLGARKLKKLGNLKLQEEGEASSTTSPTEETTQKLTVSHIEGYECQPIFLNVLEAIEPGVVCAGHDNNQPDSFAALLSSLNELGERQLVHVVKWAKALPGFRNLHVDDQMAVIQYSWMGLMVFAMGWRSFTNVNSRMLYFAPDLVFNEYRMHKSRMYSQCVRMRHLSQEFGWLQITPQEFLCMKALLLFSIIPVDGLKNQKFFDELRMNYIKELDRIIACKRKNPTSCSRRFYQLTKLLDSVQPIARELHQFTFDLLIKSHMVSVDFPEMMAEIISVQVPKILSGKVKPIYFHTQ

The target is the same in assay [15]. Nature of the assay: qHTS assay to identify small molecule antagonists of the androgen receptor (AR) signaling pathway (AID 743035; active = well fitted inhibition curve with a large enough effect in the signal ratio in the repeat runs, not every such curve was filed as active; inconclusive = weak or mixed curves, or effect the other way; inactive = no such curve, though single readings can be large or run the other way; the % refers to the signal ratio). An outline of the steps: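 Beta-lactamase FRET read (2 h RT incubation with LiveBLAzer B/G) following 16 h of compound plus R1881 treatment of AR-UAS-bla HEK293 cells, which had been pre-incubated 4 h at 37C.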
Assay [16] has the same target. As to the kind of experiment: qHTS assay to identify small molecule antagonists of the androgen receptor (AR) signaling pathway using the MDA cell line (AID 743042; note: nearly all actives have a fitted effect of over 55% in size). The gist of the method:
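Antagonist mode: compounds plus R1881 agonist added to MDA-kb2 AR-luc cells, incubated 16 h at 37C. Luciferase reporter luminescence quantified, with multiplexed CellTiter-Fluor readout for cell viability.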

A short description of assay [17]: qHTS assay to identify small molecule antagonists of the estrogen receptor alpha (ER-alpha) signaling pathway using the BG1 cell line (AID 743080; calls by dose curve;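 note: BG1 cells stimulated with 17beta-estradiol alongside compound; series mostly up to about 70 µM; nearly all actives have a fitted effect of over 25% in size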). The gist of the method: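 After 5 days in phenol-red-free 10% charcoal-stripped FBS medium, BG1-Luc-4E2 cells were seeded, left 24 h at 37 C, co-treated with compounds and 17beta-estradiol for 21.5 h, then assayed for viability and luciferase.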

Assay [18] has as its target Androgen receptor (Homo sapiens) (UniProt P10275). As to the kind of experiment: qHTS assay to identify small molecule agonists of the androgen receptor (AR) signaling pathway (AID 743036; active = well fitted activation curve with a large enough effect in the signal ratio in the repeat runs, with a control signal flat, not every such curve was filed as active; inconclusive = weak or mixed curves, or effect the other way; inactive = no such curve, though single readings can be large or run the other way; the % refers to the signal ratio). An outline of the steps:
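Following a 4 h settling period, AR-UAS-bla HEK293 cells were dosed with compounds for 16 h at 37C. A 2 h room-temperature incubation with LiveBLAzer B/G FRET substrate preceded the fluorescence measurement.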

For `Clc1nnc(Cl)c2ccccc12`, the Potency result in [1], in assay [2], in assay [3], in assay [4], in assay [5] and in assay [7] was “inactive” each time. Besides, the Potency result (in assay [8]; in assay [9]; in assay [10]; with Aromatase (Homo sapiens)) was “inactive” throughout. For the same molecule, in [6], the molecule was classed as inactive.

For `O=C(O)c1cc(N=Nc2ccc([N+](=O)[O-])cc2)ccc1O`, the Potency entry in assay [11], in assay [12], in [1], in assay [2], in [8] and in assay [9] was “inactive” throughout. For the same molecule, the Potency result in the assay with Aromatase (Homo sapiens) was “inactive”. Besides, the Potency in assay [3] is 47.7 µM (active); in assay [5], 47.7 µM (active); in [10], 60 µM (active); in assay [13], 53.5 µM (active). In addition, the outcome in [6] was inactive.

For `CN1CCN2c3ccccc3Cc3ccccc3C2C1` (stereo not drawn), the Potency in assay [11] was 13.3 µM (active); in [12] it was 26.6 µM (active); in assay [1], 21.1 µM (active); in assay [4], 26.6 µM (active); in assay [8], 23.9 µM (active); in [13] it was 26.6 µM (active). Further, the result in [14] was inactive. The Potency result (in assay [9]; with Aromatase (Homo sapiens)) was “inactive” in each case.

For the molecule `Cc1cc(C)c(/C=C2\C(=O)Nc3ccccc32)[nH]1`, the Potency entry in assay [11], in assay [2], in assay [15], in [3], in assay [16] and in [8] was “inactive” throughout. The Potency entry (in [10]; with Aromatase (Homo sapiens)) was “inactive” each time. Also, the outcome in assay [14] and in [6] was inactive. For the same molecule, the Potency in [7] is 26.8 µM [inconclusive] (active).

As for `COC(=O)C1=C(C)NC(C)=C(C(=O)OCCN2CCN(C(c3ccccc3)c3ccccc3)CC2)C1c1cccc([N+](=O)[O-])c1` (stereo not drawn), the Potency in [11] is 5.31 µM (active); in [12], 8.41 µM (active); in assay [1], 6.68 µM (active); in assay [4], 8.41 µM (active); in assay [5], 6.68 µM (active); in assay [7] it was 8.49 µM [inconclusive] (active). In addition, the values for the Potency (in assay [13]; in the assay with Aromatase (Homo sapiens)) were 3.76 µM (active) and 13.3 µM (active), respectively. In assay [6], the outcome was inactive. In addition, the Potency result in [8] and in assay [9] was “inactive” each time.

As for `CC1(C)CCC[C@]2(C)[C@H]3CCO[C@]3(C)CC[C@@H]12`, the Potency entry in assay [11], in [12], in [1], in [3], in assay [4] and in assay [8] was “inactive” throughout. The Potency entry (in [13]; in the assay with Aromatase (Homo sapiens)) was “inactive” each time.

Consider `O=C1NC(=O)[C@@H]2CC=CC[C@H]12`, for which the results for the Potency in assay [11] and in assay [12] were 61.1 µM (active) and 48.6 µM (active), respectively. Moreover, the Potency entry in [3], in [4], in assay [5], in assay [8] and in [13] was “inactive” each time. The result in assay [6] was inactive.

Turning to `Nc1cc(Cl)c(O)c(Cl)c1`, the values for the Potency in [11], in assay [12] and in [1] were 10.9 µM (active), 15.4 µM (active) and 24.3 µM (active), respectively. The molecule was called inactive in assay [14] and in assay [6]. The Potency result in assay [3], in assay [16], in [8], in assay [9], in assay [10] and in assay [17] was “inactive” in each case. Besides, the Potency result (in [13]; with Aromatase (Homo sapiens)) was “inactive” each time.

As for `Nc1nc(N)nc(-c2cc(Cl)ccc2Cl)n1`, the Potency entry in assay [11], in assay [12], in assay [3], in assay [4], in assay [5] and in assay [8] was “inactive” in each case. Moreover, in assay [13], the Potency entry is “inactive”. The molecule was classed as inactive in assay [6].

Consider `O=c1c(O)c(-c2ccc(O)cc2O)oc2cc(O)cc(O)c12`, for which the Potency result in [2], in [3], in assay [4], in assay [8], in [9] and in [17] was “inactive” each time. Also, the Potency entry (in assay [13]; with Aromatase (Homo sapiens)) was “inactive” throughout. The molecule was classed as inactive in assay [6].

Take `Cc1nc2n(c(=O)c1CCN1CCC(c3noc4cc(F)ccc34)CC1)CCCC2`: the Potency in assay [11] is 9.44 µM (active). Also, the Potency result in assay [1], in [2], in assay [3], in assay [5], in assay [7] and in assay [8] was “inactive” each time. In addition, the Potency entry (in [9]; in assay [10]; in the assay with Aromatase (Homo sapiens)) was “inactive” each time. In assay [6], the result was inactive.

In the case of `CCCCCC/C=C\CCCCCCCC(=O)O`, the Potency entry in assay [11], in assay [12], in [1], in assay [2], in assay [3] and in [7] was “inactive” throughout. Also, the Potency result (in assay [8]; in [9]; in assay [10]; in assay [17]; in assay [13]; with Aromatase (Homo sapiens)) was “inactive” throughout.

For `CCN(CCN)c1cccc(C)c1`, in assay [11], the Potency is 69.2 µM (active) and inactive. Besides, the Potency result in assay [1], in assay [2], in assay [3], in assay [7], in [8] and in [9] was “inactive” in each case. For the same molecule, the Potency entry (in assay [10]; in assay [17]; in assay [13]; with Aromatase (Homo sapiens)) was “inactive” in each case. Also, the outcome in [6] was inactive.

`CN(C)Cc1ccccc1O`: the Potency entry in assay [12], in [1], in assay [2], in assay [15], in assay [18] and in [3] was “inactive” in each case. Further, the Potency entry in assay [16], in [4], in assay [5], in [7], in assay [8] and in assay [9] was “inactive” each time. Moreover, the Potency result (in assay [10]; in assay [17]; in assay [13]; with Aromatase (Homo sapiens)) was “inactive” each time. In addition, the call in [14] and in assay [6] was inactive.
